Reference: the supplement of paper PMC7411054
Counter-ions that a name gives are not always drawn.

Key:
Conditions in all cases: treatment time: 24 h
[1] = system: A549-ACTB-RAB5A; experiment: lowest phenotypically active concentration; higher = less potent
Summary of the method: (§1)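 Two criteria together defined phenotypic activity: deviation and reproducibility. Deviation meant ≥3 of 4 wells beyond the 95th percentile of Euclidean distances in solvent control wells, and reproducibility meant a median replicate Pearson correlation above the 95th percentile of non-replicates. Wells had been treated for 24 h at 0.3, 1, 3 or 9 µM in fifteen gene-edited A549, HepG2 and WPMY1 reporter lines before live imaging.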

[2] = system: A549-TUBA1B-RELA; experiment: as above
Summary of the method: as §1

[3] = system: HepG2-ACTB-RAB5A; experiment: as above
Summary of the method: as §1

[4] = system: WPMY1-GM130-SQSTM1; experiment: as above
Summary of the method: as §1

[5] = system: A549-ACTB-RAB5A; experiment: phenotypically active (imaging signature differs from DMSO and reproducible) at any of 0.3-9 uM (binary (1 = active, 0 = inactive)); higher = active
Summary of the method: as §1

[6] = system: A549-CANX-COX4; experiment: as above
Summary of the method: as §1

[7] = system: A549-GM130-SQSTM1; experiment: as above
Summary of the method: as §1

[8] = system: A549-TP53BP1-CLTA; experiment: as above
Summary of the method: as §1

[9] = system: A549-TUBA1B-RELA; experiment: as above
Summary of the method: as §1

[10] = system: HepG2-ACTB-RAB5A; experiment: as above
Summary of the method: as §1

[11] = system: HepG2-CANX-COX4; experiment: as above
Summary of the method: as §1

[12] = system: HepG2-GM130-SQSTM1; experiment: as above
Summary of the method: as §1

[13] = system: HepG2-TP53BP1-CLTA; experiment: as above
Summary of the method: as §1

[14] = system: HepG2-TUBA1B-RELA; experiment: as above
Summary of the method: as §1

[15] = system: WPMY1-ACTB-RAB5A; experiment: as above
Summary of the method: as §1

[16] = system: WPMY1-CANX-COX4; experiment: as above
Summary of the method: as §1

[17] = system: WPMY1-GM130-SQSTM1; experiment: as above
Summary of the method: as §1

[18] = system: WPMY1-TP53BP1-CLTA; experiment: as above
Summary of the method: as §1

[19] = system: WPMY1-TUBA1B-RELA; experiment: as above
Summary of the method: as §1

[20] = system: A549-GM130-SQSTM1; experiment: lowest phenotypically active concentration; higher = less potent
Summary of the method: as §1

O=S(=O)(c1cccc2cnccc12)N1CCNCC1
9 µM: lowest phenotypically active concentration [2] | lowest phenotypically active concentration [3] | lowest phenotypically active concentration [4]
active: phenotypically active [5] 1 | phenotypically active [8] 1 | phenotypically active [9] 1 | phenotypically active [10] 1 | phenotypically active [11] 1 | phenotypically active [12] 1 | phenotypically active [13] 1 | phenotypically active [14] 1 | phenotypically active [15] 1 | phenotypically active [16] 1 | phenotypically active [17] 1 | phenotypically active [18] 1 | phenotypically active [19] 1
inactive: phenotypically active [6] 0 | phenotypically active [7] 0
3 µM: lowest phenotypically active concentration [1]

Cc1ccc(S(=O)(=O)c2ccc([N+](=O)[O-])o2)cc1
active: phenotypically active [5] 1 | phenotypically active [7] 1 | phenotypically active [10] 1 | phenotypically active [12] 1 | phenotypically active [14] 1 | phenotypically active [15] 1 | phenotypically active [16] 1 | phenotypically active [17] 1 | phenotypically active [18] 1 | phenotypically active [19] 1
inactive: phenotypically active [6] 0 | phenotypically active [8] 0 | phenotypically active [9] 0 | phenotypically active [11] 0 | phenotypically active [13] 0
3 µM: lowest phenotypically active concentration [1] | lowest phenotypically active concentration [20] | lowest phenotypically active concentration [4]
9 µM: lowest phenotypically active concentration [3]

Cn1cc(-c2cnc3ccc4ccc(CS(=O)(=O)NCc5ccccn5)cc4c(=O)c3c2)cn1
9 µM: lowest phenotypically active concentration [1] | lowest phenotypically active concentration [2]
inactive: phenotypically active [6] 0 | phenotypically active [7] 0 | phenotypically active [8] 0 | phenotypically active [10] 0 | phenotypically active [11] 0 | phenotypically active [12] 0 | phenotypically active [13] 0 | phenotypically active [14] 0 | phenotypically active [15] 0 | phenotypically active [17] 0 | phenotypically active [18] 0 | phenotypically active [19] 0
active: phenotypically active [5] 1 | phenotypically active [9] 1 | phenotypically active [16] 1

CC1(CN2CCC(n3c(=O)[nH]c4ccccc43)CC2)OCc2ccccc2-n2cccc21 (stereo not given)
inactive: phenotypically active [6] 0 | phenotypically active [7] 0 | phenotypically active [8] 0 | phenotypically active [10] 0 | phenotypically active [11] 0 | phenotypically active [12] 0 | phenotypically active [13] 0 | phenotypically active [14] 0 | phenotypically active [15] 0 | phenotypically active [16] 0 | phenotypically active [18] 0 | phenotypically active [19] 0
9 µM: lowest phenotypically active concentration [1] | lowest phenotypically active concentration [2]
active: phenotypically active [5] 1 | phenotypically active [9] 1 | phenotypically active [17] 1
3 µM: lowest phenotypically active concentration [4]

CC[C@H](CO)Nc1nc(Nc2cccc(-c3ccccn3)c2)c2ncn(C(C)C)c2n1 [(R)-DRF053 dihydrochloride]
active: phenotypically active [5] 1 | phenotypically active [7] 1 | phenotypically active [10] 1 | phenotypically active [12] 1 | phenotypically active [13] 1 | phenotypically active [14] 1 | phenotypically active [16] 1 | phenotypically active [19] 1
9 µM: lowest phenotypically active concentration [1] | lowest phenotypically active concentration [20] | lowest phenotypically active concentration [3]
inactive: phenotypically active [6] 0 | phenotypically active [8] 0 | phenotypically active [9] 0 | phenotypically active [11] 0 | phenotypically active [15] 0 | phenotypically active [17] 0 | phenotypically active [18] 0

CN1c2ccc([N+](=O)[O-])cc2N=C(c2ccc(C(=O)O)cc2)c2cc3c(cc21)C(C)(C)CCC3(C)C
active: phenotypically active [5] 1 | phenotypically active [7] 1 | phenotypically active [9] 1 | phenotypically active [14] 1
inactive: phenotypically active [6] 0 | phenotypically active [8] 0 | phenotypically active [10] 0 | phenotypically active [11] 0 | phenotypically active [12] 0 | phenotypically active [13] 0 | phenotypically active [15] 0 | phenotypically active [16] 0 | phenotypically active [17] 0 | phenotypically active [18] 0 | phenotypically active [19] 0
9 µM: lowest phenotypically active concentration [1] | lowest phenotypically active concentration [20] | lowest phenotypically active concentration [2]

Cc1ccc(NC(=O)c2cccc(C(C)(C)C#N)c2)cc1Nc1ccc2ncn(C)c(=O)c2c1
3 µM: lowest phenotypically active concentration [4]
≤ 0.3 µM: lowest phenotypically active concentration [3]
inactive: phenotypically active [6] 0 | phenotypically active [7] 0 | phenotypically active [19] 0
9 µM: lowest phenotypically active concentration [2]
active: phenotypically active [5] 1 | phenotypically active [8] 1 | phenotypically active [9] 1 | phenotypically active [10] 1 | phenotypically active [11] 1 | phenotypically active [12] 1 | phenotypically active [13] 1 | phenotypically active [14] 1 | phenotypically active [15] 1 | phenotypically active [16] 1 | phenotypically active [17] 1 | phenotypically active [18] 1
1 µM: lowest phenotypically active concentration [1]

CC1CNCCN1S(=O)(=O)c1cccc2cnccc12 (stereo not given) [H-7 dihydrochloride]
9 µM: lowest phenotypically active concentration [1] | lowest phenotypically active concentration [20] | lowest phenotypically active concentration [4]
inactive: phenotypically active [6] 0 | phenotypically active [8] 0 | phenotypically active [9] 0 | phenotypically active [10] 0 | phenotypically active [13] 0 | phenotypically active [18] 0
active: phenotypically active [5] 1 | phenotypically active [7] 1 | phenotypically active [11] 1 | phenotypically active [12] 1 | phenotypically active [14] 1 | phenotypically active [15] 1 | phenotypically active [16] 1 | phenotypically active [17] 1 | phenotypically active [19] 1

COc1ccc(CCc2nc3cc(-c4c(C)noc4C)ccc3n2C[C@H](C)N2CCOCC2)cc1Cl
inactive: phenotypically active [6] 0 | phenotypically active [7] 0 | phenotypically active [8] 0 | phenotypically active [9] 0 | phenotypically active [16] 0 | phenotypically active [18] 0
3 µM: lowest phenotypically active concentration [1] | lowest phenotypically active concentration [3]
active: phenotypically active [5] 1 | phenotypically active [10] 1 | phenotypically active [11] 1 | phenotypically active [12] 1 | phenotypically active [13] 1 | phenotypically active [14] 1 | phenotypically active [15] 1 | phenotypically active [17] 1 | phenotypically active [19] 1
9 µM: lowest phenotypically active concentration [4]

Cc1ccc(S(=O)(=O)n2c(N)nc3ccccc32)cc1
active: phenotypically active [5] 1 | phenotypically active [10] 1
inactive: phenotypically active [6] 0 | phenotypically active [7] 0 | phenotypically active [8] 0 | phenotypically active [9] 0 | phenotypically active [11] 0 | phenotypically active [12] 0 | phenotypically active [13] 0 | phenotypically active [14] 0 | phenotypically active [15] 0 | phenotypically active [16] 0 | phenotypically active [17] 0 | phenotypically active [18] 0 | phenotypically active [19] 0
9 µM: lowest phenotypically active concentration [1] | lowest phenotypically active concentration [3]

O=C(Nc1ccncc1)c1cc([N+](=O)[O-])ccc1Cl
3 µM: lowest phenotypically active concentration [1]
9 µM: lowest phenotypically active concentration [2] | lowest phenotypically active concentration [3] | lowest phenotypically active concentration [4]
active: phenotypically active [5] 1 | phenotypically active [8] 1 | phenotypically active [9] 1 | phenotypically active [10] 1 | phenotypically active [11] 1 | phenotypically active [12] 1 | phenotypically active [13] 1 | phenotypically active [14] 1 | phenotypically active [16] 1 | phenotypically active [17] 1 | phenotypically active [19] 1
inactive: phenotypically active [6] 0 | phenotypically active [7] 0 | phenotypically active [15] 0 | phenotypically active [18] 0
